Shown is part of a subset that was picked to be rich in hits.
Pf Dd2 inh: qHTS Primary assay for Inhibitors of Plasmodium falciparum Dd2 growth in vitro. P. falciparum Dd2 growth, SYBR Green, 72 h. Potency, µM (top dose mostly 28.9 µM), without a hit: at the highest dose activity, negative = inhibition, hits mostly inhibitors. 4.3% of 120,000 active. AID 1347417, 2020; active = well fitted inhibition curve with a large enough effect;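 note: plate controls were DMSO vehicle for no effect and reference drug for full effect; nearly all actives have a fitted effect of over 65% in size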
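Readout: SYBR Green fluorescence, 485 nm excitation, 535 nm emission, after ~16 h lysis at 37C. Before that, Dd2-infected red cells (2.5% hematocrit) grew 72 h with compound, 29 uM top final concentration.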
* marks the source's active call; other numbers are inactive results; i = inactive; [ ] = remark or other dose. Potency is the fitted concentration of half-maximal effect.

SMILES	Pf Dd2 inh
CCCc1nnsc1C(=O)N[C@@H]1COCC[C@@H]1OCC1CC1	-23%
CCOc1ccccc1CN1CCc2nc(N3CCOCC3)[nH]c(=O)c2CC1	25%[5.79 µM]
O=C(CC1CCN(S(=O)(=O)c2cccc(F)c2)C1)NCc1ccccc1 (stereo not drawn)	-6%
O=C(C1COc2ccccc2C1)N1CCC(Cc2noc(C3CC3)n2)CC1 (stereo not drawn)	-20%
Cc1ccccc1NS(=O)(=O)c1ccc2[nH]cc(C(=O)NCCc3ccccc3)c(=O)c2c1	11µM*
COc1ccccc1CC(=O)N1CCCc2ncc(C(=O)N3CCC(OC)CC3)cc21	1%[44.1 µM]
Cc1ccc(C(=O)N2CCC3(Cc4ccccc4NC3=O)C2)cc1 (stereo not drawn)	i
Cc1ccc(C(=O)N2CCc3cc(CNS(=O)(=O)c4cccs4)ccc32)cc1	8.9µM*
COc1ccccc1CNC(=O)c1ccc2c(c1)N(C)C1CCCN1C2=O (stereo not drawn)	i
CC(C)NC(=O)C(C)[C@@H]1CC[C@@]2(C)CC[C@H](NC(=O)CC(C)(C)C)[C@@H](C)[C@@H]2[C@H]1O (stereo partly drawn)	6.3µM*
CNC(=O)c1cc(-c2cccc(OC)c2OC)cc2c1OCCN2Cc1cccnc1	13µM*
COc1cccc(CNC(=O)C2CCN(C(=O)c3ncn4c3COC(c3ccc(C)cc3)C4)CC2)c1 (stereo not drawn)	i
CC1=Nc2cc(C(=O)NC3CCCC3)ccc2Sc2ccc(C)cc21	-17%
N#Cc1cccc(C(=O)N2C[C@@H](Oc3cccnc3)C[C@H]2C(=O)N2CCOCC2)c1	21%
CCN(CC)c1cc(CCC(=O)NCCN(C)C2CCCCC2)ccn1	1.6µM*
CC(C)c1ccc(N2C(=O)CSC23C(=O)N(Cc2cccc(F)c2)c2ccccc23)cc1 (stereo not drawn)	-13%
CC(=O)c1ccc(NC(=O)CCSc2nc(-c3ccco3)cc(C(F)(F)F)n2)cc1	-6%
COC(=O)[C@H](Cc1ccc(OC)cc1)NC(=O)[C@H]1CN(C(=O)c2ccc(N(C)C)cc2)CCN1C(=O)c1cccs1	0.14µM*
CCOc1ccccc1CNC(=O)c1c(C)sc2ccn(CC(C)C)c(=O)c12	-1%
c1cc(Cn2cncn2)cc(-n2ccnc2-c2cc3n(n2)CCCNC3)c1	-1%
Cc1ncc(CO)c(CN2CCC3(Cc4ccccc4CNC3=O)C2)c1O (stereo not drawn)	4%
CC(C)C(=O)N1CCC2(CC1)OC(=O)N(Cc1ncccn1)C2(C)c1ccccc1 (stereo not drawn)	i
O=C1OCC2(CCN(Cc3ccc(Cl)cc3)C2)N1Cc1ccccn1 (stereo not drawn)	i
CCSc1nc2ccccc2c(OCc2cc(C(=O)OC)ccc2OC)c1C(=O)OC	-9%
O=C1[C@H]2CN(Cc3ccc(F)c(Cl)c3)C[C@H]2C(=O)N1Cc1ccc2c(c1)OCO2	i
SMILES	Pf Dd2 inh
O=C(c1ccccc1OCC1CCCN(CCCc2ccccc2)C1)N1CCCC1 (stereo not drawn)	i
CC1=C[C@@H](CNC2CCOCC2)[C@H](C(C)C)C[C@H]1Cc1nc2ccccc2n1C	5µM*
O=C1C(OCC2CC2)C2(CCCCC2)N1C1CCN(Cc2ccncc2F)CC1 (stereo not drawn)	i
O=C(NCc1ccccc1)N1CC[C@H](c2nc3ccc(F)cc3[nH]2)C1	i
CCN(CC)CCCNC(=O)Cn1c(-c2cccs2)cc2cc(Cl)ccc21	11µM*
CC(=O)N1Cc2ccccc2OC2(CCN(C(=O)NC(C)C)CC2)C1	-9%
Cc1ccc2nc(-c3cc(NC(=O)c4ccc5c(c4)OCCO5)ccc3Cl)oc2c1	13%
O=C(NCC1CCCO1)N1CC(c2nc(CCOCC3CCCC3)no2)C1 (stereo not drawn)	-6%
Cc1c(C(=O)N2CCC(c3nc4ccccc4s3)CC2)oc2cc(Br)ccc12	-18%
Cc1cnc(C2CCC2)n1CCNC(=O)c1cc(C2CC2)[nH]n1	-4%
Cn1cc(S(=O)(=O)c2ccccc2)c(=O)c2cc(F)c(N3CCN(c4ccccc4)CC3)cc21	7.1µM*
CCC(=O)N1CCC2(CC1)CC(N(Cc1ccccc1)C1CC1)CCO2 (stereo not drawn)	-20%
Cc1ccc(Cl)cc1N1CCN(c2ncnc3onc(-c4ccc(F)cc4)c23)CC1	-12%
Cc1oc(C(O)c2ccccc2)nc1C(=O)Nc1ccc2c(c1)CNC2=O (stereo not drawn)	-23%[44.1 µM]
COc1cccc(CN2C[C@@H](CO)[C@H](C(=O)NC3CC3)C2)c1OC	-25%
O=C(NCc1nnc2cc(-c3nc(C4CC4)no3)ccn12)c1ccccc1Cl	-5%
CC1CCCCN1Cc1c(O)ccc2c(=O)c(-c3ccc(Cl)cc3)c(C(F)(F)F)oc12 (stereo not drawn)	10µM*
COc1ccc2nc([C@H]3CCN(C(C)C)C3)[nH]c2c1	32µM*
FC(F)(F)c1ccc(N2C3CCC2CN(Cc2cccc(Cl)c2)C3)cc1	10%
COc1ccc(C(=O)NCC(c2ccc(Cl)cc2)N2CCCCC2)cc1 (stereo not drawn)	-10%
Cc1cc(C)cc(NC(=O)Cn2nc3n(c2=O)CCCCC3)c1	2%
Cc1ccc(NC(=O)Cn2cccc2-c2nc(-c3ccc4c(c3)OCO4)no2)cc1C	166%
COc1ccc(Cn2ccc3nc(C)c(C(=O)N4CCN(c5cccc(OC)c5)CC4)cc3c2=O)cc1	13µM*
CC(C)CN1CC(C(=O)NCc2nc(-c3ccccc3)no2)CC1=O (stereo not drawn)	-8%
CC(C)=CC(=O)N1CC[C@H](NC(=O)Nc2ccc(F)cc2F)[C@H]1C(=O)N[C@H](Cc1ccccc1)C(N)=O	22%
SMILES	Pf Dd2 inh
Cc1nn2c(c1-c1ccccc1C(C)C)N(C(=O)C1CCOCC1)CCC2	i
c1cnc2nc(-c3ccsc3)[nH]c2c1	-19%[44.1 µM]
CCN1CCN(CCCNC(=O)Cn2c(-c3cccs3)cc3cc(Cl)ccc32)CC1	11µM*
COCCc1noc([C@@H]2CN(CC(C)C)C[C@H]2CO)n1	-26%
Cc1cccc(Cn2c(SCc3ccc(C(=O)NCCc4ccccc4)cc3)nc3cccnc32)c1	11µM*
COc1ccccc1CCNC(=O)c1ccc2c(c1)c(C)c(C)n2Cc1ccc(Cl)cc1	i
CCC1(N2CCN(C(=O)c3ccccc3OC(F)(F)F)CC2)CCN(S(C)(=O)=O)C1 (stereo not drawn)	-26%
COc1ccc(NC(=O)N2CC[C@H]3COC(=O)N3c3cc(C)ccc3C2)cc1	22%[44.1 µM]
Cc1cnc(CC2CCN(C(=O)C(C)c3ccccc3)CC2)n1Cc1ccc(F)cc1 (stereo not drawn)	2.2µM*
Cc1nc(C(C)C)sc1CNC(=O)C1CCC(=O)N(C2CCCC2)C1 (stereo not drawn)	-8%
CC(C)(C)OC(=O)N1CCC(c2c(C(=O)N3CCN(c4ncccn4)CC3)cnn2-c2cccc(F)c2)CC1	8%
CC(C)Oc1ccc(CNC(=O)CCCN2C(=O)CCn3nc(-c4cccn4C)cc32)cc1	4%
c1coc(CN2CCc3c(sc4ncnc(N5CCOCC5)c34)C2)c1	8.9µM*
CC(C)NC(=O)c1onc(-c2ccc(F)cc2)c1[C@H](C)O	-13%[44.1 µM]
Cc1cc2nc3n(c(=O)c2n1CC(=O)Nc1ccc(F)cc1F)CCCCC3	88%
O=C(NCC1(COc2cccnc2)C[C@@H](O)[C@@H](O)C1)Nc1cccnc1 (stereo partly drawn)	26%[44.1 µM]
O=C1CCN(S(=O)(=O)c2ccccc2)CCCN(C(=O)c2nccc3ccccc23)CCN1	-29%
O=C(c1ccc(F)cc1)N1CC(Oc2cccc(-c3nc(-c4ccccc4)no3)c2)C1	1%[5.79 µM]
COCc1nc(C2CCCN(C(=O)Cc3ccc(OC)cc3)C2)no1 (stereo not drawn)	61%
CN1C(=O)CS(=O)(=O)C12CCNCC2	2%
CCOc1ccc(OCC)c(NC(=O)C2CCCN(S(=O)(=O)c3cc(Br)cc4c3N(C(=O)CC)CC4)C2)c1 (stereo not drawn)	7.9µM*
